For assay [1], the system named is Human papillomavirus type 1a protein E7 (residues 44-93). The experiment in a line: HPV1a E7 fragment binders on microarrays, primary screen, biochemical, small-molecule microarray, residues 44-93, 635 nm fluorescence (AID 1108).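 Note: E7 fragment applied at 1 µg/mL in TBST for 1 h at 4 C; score combines spot fluorescence with its signal to noise ratio.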 As to conditions: small-molecule microarray binding, fluorescence 635 nm; higher = more signal.
A short description of assay [2]: modulators of HCV replicon luciferase signal, primary screen, HCV replication inhibitor project, Huh7 cells, luciferase reporter (AID 1109).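 Note: huh7 hepatoma cells harbouring a luciferase neomycin HCV replicon reporter; luciferase luminescence as measure of HCV replicon replication; test concentration not given here.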 To be noted: 48 h, higher = more signal.
In assay [3] the target is Left-right determination factor 2 (Homo sapiens) (UniProt O00292). The experiment in a line: LEFTY2 binders on small-molecule microarrays, primary screen, biochemical, small-molecule microarray, 635 nm fluorescence scan (AID 1110). As to conditions: LEFTY2 binding, higher = more signal.
Left-right determination factor 2 (Homo sapiens), sequence (O00292 whole entry, looked up): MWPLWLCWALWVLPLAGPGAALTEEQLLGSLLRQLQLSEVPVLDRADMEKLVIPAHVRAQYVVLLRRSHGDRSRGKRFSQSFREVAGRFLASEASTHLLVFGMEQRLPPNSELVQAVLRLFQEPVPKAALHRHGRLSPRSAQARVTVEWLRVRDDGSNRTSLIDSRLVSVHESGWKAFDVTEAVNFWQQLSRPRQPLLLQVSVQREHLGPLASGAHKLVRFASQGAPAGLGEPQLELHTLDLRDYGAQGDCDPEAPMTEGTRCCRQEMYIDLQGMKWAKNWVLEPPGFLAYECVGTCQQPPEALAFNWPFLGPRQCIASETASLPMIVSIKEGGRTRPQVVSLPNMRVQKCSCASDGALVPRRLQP
Assay [4] deals with Calmodulin-1 (Homo sapiens) (UniProt P0DP23). The experiment in a line: CALM1 binders on microarrays, EGTA buffer, profiling panel, biochemical, small-molecule microarray, Cy5-labelled CALM1 (AID 1111).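 Note: labelled calmodulin applied in Tris saline Tween buffer holding calcium plus EGTA and DTT.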 As to conditions: Cy5-CALM1 binding fluorescence, higher = more signal.
The target is the same in assay [5]. Nature of the assay: calcium-bound CALM1 binders on microarrays, profiling panel, artefact control for SMM control-protein annotation, biochemical, small-molecule microarray, Cy5-labelled CALM1, plus calcium (AID 1112).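 Note: score merges spot fluorescence with signal to noise from triplicate slides.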 As to conditions: Cy5-CALM1 binding fluorescence, higher = more signal.
The nature of assay [6]: small-molecule microarray binders of probe aWnt5a, primary screen, biochemical, biotinylated probe, 635/667 nm fluorescence (AID 1113).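 Note: score merges 667 nm fluorescence intensity with signal-to-noise per printed feature.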 To be noted: higher = more signal.
Assay [7] can be described thus: small-molecule microarray binders of probe aShh, primary screen, biochemical, biotinylated probe, 635/667 nm fluorescence (AID 1114).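 Note: probe is biotin-labelled aShh protein from a stem cell growth factor screen; measures binding of labelled protein to compounds printed on the slide; score merges feature fluorescence at 667 nm with signal-to-noise.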 As to conditions: higher = more signal.
Assay [8] is described as follows: small-molecule microarray binders of probe aNog, primary screen, biochemical, biotinylated probe, 635/667 nm fluorescence (AID 1115).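 Note: probe is biotinylated aNog protein used at 0.15 µg/mL for 1 h at 4 C; z-score combines 667 nm fluorescence of each spot with its signal to noise.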 To be noted: higher = more signal.
Assay [9] deals with Torsin-1A-interacting protein 1 (Homo sapiens) (UniProt Q5JTV8). Nature of the assay: LAP1 binders from COS7 cell lysate, primary screen, small-molecule microarray, 635/667 nm fluorescence (AID 1116). To be noted: COS7-hLAP1 lysate binding, 635 nm fluorescence, higher = more signal.
Torsin-1A-interacting protein 1 (Homo sapiens), sequence (Q5JTV8 whole entry, looked up): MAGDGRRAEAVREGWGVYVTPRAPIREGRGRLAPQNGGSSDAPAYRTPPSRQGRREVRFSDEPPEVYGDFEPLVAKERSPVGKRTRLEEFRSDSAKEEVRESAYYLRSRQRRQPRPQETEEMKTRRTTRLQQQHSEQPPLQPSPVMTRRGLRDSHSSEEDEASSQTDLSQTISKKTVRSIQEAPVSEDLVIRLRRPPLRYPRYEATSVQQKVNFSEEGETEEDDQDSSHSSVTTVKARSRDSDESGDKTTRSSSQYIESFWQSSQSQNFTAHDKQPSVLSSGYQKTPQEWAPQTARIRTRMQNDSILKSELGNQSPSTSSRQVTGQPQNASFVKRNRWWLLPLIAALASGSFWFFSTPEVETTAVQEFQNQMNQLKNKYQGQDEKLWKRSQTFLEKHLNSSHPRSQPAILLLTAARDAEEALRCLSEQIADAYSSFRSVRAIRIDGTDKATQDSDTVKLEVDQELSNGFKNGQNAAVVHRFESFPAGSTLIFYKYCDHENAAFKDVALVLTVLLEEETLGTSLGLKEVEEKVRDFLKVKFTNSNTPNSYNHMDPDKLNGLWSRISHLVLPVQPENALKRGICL
Assay [10] deals with Alpha-bungarotoxin (Bungarus multicinctus) (UniProt P60615). The experiment in a line: alpha-bungarotoxin binders on microarray, profiling panel, artefact control for SMM control protein annotation, biochemical, small-molecule microarray, Alexa647 label, 635/667 nm fluorescence (AID 1117). To be noted: alpha-BTX-A647 binding fluorescence, higher = more signal.
Alpha-bungarotoxin (Bungarus multicinctus), sequence (P60615 whole entry, looked up): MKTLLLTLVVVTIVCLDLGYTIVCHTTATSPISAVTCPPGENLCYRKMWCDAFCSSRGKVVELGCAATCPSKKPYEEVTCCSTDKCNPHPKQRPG

In the case of `[N-]=[N+]=NCc1ccccc1[C@H]1OC(c2ccc(OCCCO)cc2)=N[C@@]1(Cc1ccccc1N=[N+]=[N-])C(=O)NCC(O)CO` (stereo not given in full), the composite z-score in [1] was 1.46; in assay [3] it was -0.591; in assay [4], 1.33; in assay [5] it was 0.734; in assay [6], 0.112; in assay [7] it was 0.28. The composite z-score in assay [8] was 1.63; in assay [9], 1.48; in assay [10] it was 1.08. This compound also returned a z-score in assay [2] of -1.75.

As for `CN(C)C(=O)[C@]1(CCC(=O)OC(C)(C)C)N=C(c2ccc(OCCCO)cc2)O[C@@H]1c1ccccc1CN=[N+]=[N-]`, the composite z-score in [1] is 1.44; in [3] it was -0.502; in [4], 2.31; in assay [5], 0.392; in assay [6], 0.26; in [7], 0.4. In addition, the figures for the composite z-score in assay [8], in [9] and in assay [10] were 1.13, 2.9 and 1.81, respectively. Besides, the z-score in [2] was -2.19.

With `CCCCCN1CC=CC23O[C@@H]4C=CCCOC(=O)C4[C@H]2C(=O)N(CCCCCCO)[C@@H]3C1=O` (stereo not given in full), the composite z-score was 0.521 in [1]; -0.287 in assay [3]; -0.711 in [4]; -0.533 in assay [5]; -0.168 in assay [6]; -0.0769 in assay [7]. Besides, the composite z-score is -0.316 in [8], 0.564 in assay [9] and -0.675 in [10]. This compound also displayed a z-score in assay [2] of 0.525.

For the compound `COC(=O)[C@@]1(Cc2ccc(OC)cc2)[C@H]2c3cc(C(=O)N4CCCC4)n(CCc4c[nH]c5ccc(OC)cc45)c3C[C@H]2CN1C(=O)c1ccccc1`, the composite z-score in [1] came to 0.113; in assay [3], 0.221; in assay [4], 2.28; in assay [5] it was 1.46; in assay [6], 0.155; in assay [7] it was 0.504. Moreover, the composite z-score in assay [8] came to 1.54; in assay [9] it was 2.19; in assay [10] it was 1.38. The same compound showed a z-score in assay [2] of -1.93.

`CCOC(=O)C1=C[C@@H](c2ccccc2)N(S(=O)(=O)c2ccc(C)cc2)[C@H]1c1ccc(OC)cc1`: the composite z-score in assay [1] amounted to 0.796; in assay [3], 0.976; in [4] it was 1.6; in assay [5] it was 0.736; in [6], 0.661; in assay [7], 0.926. Besides, the results for the composite z-score in assay [8], in assay [9] and in [10] were 1.25, 0.118 and 1.24, respectively. This compound came in with a z-score in assay [2] of -1.92.

Turning to `[N-]=[N+]=NCc1ccccc1C[C@@]1(C(N)=O)N=C(c2ccc(OCCCO)cc2)O[C@@H]1c1ccccc1`, the composite z-score in assay [1] was 1.43; in assay [3] it was -1.41; in assay [4] it was 1.85; in [5] it was 0.989; in assay [6] it was -0.0417; in assay [7], -0.0035. For the same compound, the composite z-score in assay [8] was -0.071; in assay [9] it was 2.07; in [10], 2.33. Besides, the z-score in [2] was -1.74.

For `C=CCNC(=O)[C@@H]1[C@H]2C(=O)O[C@H](c3ccccc3)[C@H](c3ccccc3)N2[C@H](c2ccc(O)cc2)[C@@]12C(=O)N(C(=O)OCCOC)c1ccc(C#CC3=CCCCC3)cc12`, the composite z-score in [1] is 1.36; in [3], 0.588; in assay [4], 0.544; in assay [5], -0.0251; in assay [6], -0.0685; in assay [7], -0.0769. Also, the figures for the composite z-score in assay [8], in [9] and in [10] were 0.185, 0.319 and 0.662, respectively. Also, in [2], the z-score was -2.14.

Turning to `COc1cc(NN2C(C(O)c3ccco3)C=CC3C(=O)N(C)C(=O)C32)cc(OC)c1OC` (stereo not given), the composite z-score in assay [1] was 0.02; in assay [3], 0.173; in assay [4] it was 0.723; in assay [5] it was -0.0913; in [6] it was 0.107; in assay [7], 0.394. Also, the composite z-score in assay [8] was determined as 0.415; in assay [9], 0.447; in assay [10] it was 0.509. In assay [2], this compound registered a z-score of -0.0965.

As for `NC(=O)[C@@]1(Cc2ccccc2)COC(c2ccc(OCCCO)cc2)=N1`, the composite z-score was 0.404 in [1]; -0.263 in assay [3]; 0.435 in [4]; 1.2 in assay [5]; -0.0179 in assay [6]; 0.46 in assay [7]. The composite z-score in assay [8] was 0.959; in [9], 0.381; in [10], -0.0002. In [2], this compound yielded a z-score of 1.84.

For `CCCC[C@@H](O)C1=C(COc2ccccc2)C[C@H]2C(=O)N(Cc3ccccc3)C(=O)[C@H]2[C@H]1CO`, the composite z-score is 0.207 in assay [1]; 0.321 in assay [3]; 0.422 in [4]; -0.451 in assay [5]; -0.161 in assay [6]; -0.214 in assay [7]. The composite z-score in assay [8] was -0.213; in assay [9] it was 0.176; in [10] it was 1.29. Moreover, the z-score in assay [2] is -2.3.

`COc1ccc([Si](C)(C)[C@@H]2[C@@H](CCO)O[C@]3(C(=O)N(Cc4cccc(NC(=O)[C@H](C)O)c4)c4ccccc43)[C@H]2C)cc1`: the composite z-score is 1.36 in assay [1]; 0.0544 in assay [3]; 0.953 in assay [4]; -0.204 in assay [5]; 0.0998 in assay [6]; 0.223 in assay [7]. Moreover, the composite z-score in assay [8] stood at 0.638; in assay [9] it was 0.999; in assay [10] it was 0.756. The z-score in assay [2] was -5.17.

Consider `Cn1cccc1C(O)C1C=CC2C(=O)N(c3ccccc3)C(=O)C2N1Nc1ccccc1` (stereo not given), for which the composite z-score in [1] is 1.09; in assay [3], 0.739; in [4], 1.69; in assay [5], 0.405; in assay [6] it was 0.181; in assay [7], -0.0578. The composite z-score in assay [8] came to 0.977; in assay [9], 1.31; in assay [10], 1.68. In assay [2], this compound registered a z-score of -0.36.

Regarding `CCCCN1CC=CC23O[C@@H]4/C=C\CCCOC(=O)C4[C@H]2C(=O)N(CCO)[C@@H]3C1=O` (stereo not given in full), the composite z-score in assay [1] was 0.493; in [3] it was -1.51; in [4] it was -0.343; in assay [5] it was 0.278; in assay [6], -0.221; in assay [7] it was -0.206. The values for the composite z-score in [8], in assay [9] and in [10] were -0.158, 0.0966 and -0.401, respectively. The z-score in assay [2] is -0.219.

Consider `CCCC[C@@H]1C[C@H]1[C@@H](NC(=O)c1cccs1)c1ccccc1C(F)(F)F`, for which the composite z-score in assay [1] was 1.39; in assay [3], -0.363; in assay [4] it was 1.72; in assay [5] it was 0.763; in [6], -0.001; in [7], 0.663. The composite z-score in assay [8] is 1.52; in [9] it was 0.582; in assay [10] it was 0.881. Moreover, the z-score in [2] is 0.758.

As to `COc1ccc([Si](C)(C)[C@@H]2[C@@H](CCO)O[C@]3(C(=O)N(Cc4ccccc4)c4ccc(N5CCOC5=O)cc43)[C@H]2C)cc1`, the composite z-score in [1] was 1.35; in [3], 0.217; in assay [4] it was 0.623; in assay [5] it was 0.521; in [6], 0.394; in assay [7], -0.0793. For the same compound, the results for the composite z-score in assay [8], in assay [9] and in [10] were 0.0139, 0.855 and 1.09, respectively. The compound also came in with a z-score in [2] of -4.17.

On to `CC(C)(C)OC(=O)COc1cccc(C(=O)CCN2CCOCC2)c1`, for which the composite z-score in [1] was 0.219; in assay [3], 0.0527; in assay [4], -0.501; in assay [5] it was -0.841; in assay [6], -0.192; in [7], -0.193. In addition, the composite z-score in assay [8] was -0.419; in [9] it was -0.0786; in [10], -0.204. Moreover, the z-score in assay [2] is -1.7.

Regarding `C=CC[C@@]1(C(=O)NCCCOC)N=C(c2ccc(OCCCO)cc2)O[C@@H]1c1ccccc1N=[N+]=[N-]`, the composite z-score is 1.44 in assay [1]; -0.553 in assay [3]; 0.968 in assay [4]; -0.105 in [5]; -0.0519 in assay [6]; 0.0639 in assay [7]. In addition, the figures for the composite z-score in assay [8], in assay [9] and in assay [10] were 0.291, 0.905 and 0.767, respectively. The z-score in [2] was -1.09.

The values above are taken from PubChem BioAssay.
